The source made the active and inactive calls. The call rests on the fitted dose curve.

Estrogen receptor (Homo sapiens), sequence (P03372 whole entry, looked up): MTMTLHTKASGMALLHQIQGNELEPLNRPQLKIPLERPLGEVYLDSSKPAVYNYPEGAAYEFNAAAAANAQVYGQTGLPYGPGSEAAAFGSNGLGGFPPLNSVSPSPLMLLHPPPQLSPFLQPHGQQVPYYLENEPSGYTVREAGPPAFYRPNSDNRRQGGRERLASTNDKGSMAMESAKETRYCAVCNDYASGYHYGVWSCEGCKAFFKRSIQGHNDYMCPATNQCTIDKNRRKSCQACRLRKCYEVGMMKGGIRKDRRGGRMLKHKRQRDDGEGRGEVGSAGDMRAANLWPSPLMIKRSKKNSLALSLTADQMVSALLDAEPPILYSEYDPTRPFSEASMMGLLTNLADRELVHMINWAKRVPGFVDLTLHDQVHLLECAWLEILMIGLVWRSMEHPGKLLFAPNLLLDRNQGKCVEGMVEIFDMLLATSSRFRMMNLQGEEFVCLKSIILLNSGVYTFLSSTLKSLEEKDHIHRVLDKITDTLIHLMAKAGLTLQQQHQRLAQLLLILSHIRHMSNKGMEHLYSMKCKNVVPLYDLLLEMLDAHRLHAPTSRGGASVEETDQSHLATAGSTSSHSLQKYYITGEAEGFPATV

In the assay the target is Estrogen receptor (Homo sapiens) (UniProt P03372). In words: qHTS assay to identify small molecule agonists of the estrogen receptor alpha (ER-alpha) signaling pathway in the presence of an antagonist (AID 1259383). Further: top concentration of the series differs between compounds; nearly all actives have a fitted effect of over 15% in size. The note with it: VM7Luc4E2 cells, ERE-luciferase, +ICI-182,780, 22 h; series mostly up to 92.4 µM. From the text:
National Center for Advancing Translational Sciences [NCATS] NIH Chemical Genomics Center [NCGC] U.S. Environmental Protection Agency [EPA] National Institutes of Environmental Health Sciences [NIEHS] National Toxicology Program [NTP] Assay overview: Estrogen receptor (ER), a member of nuclear hormone receptor plays an important role in development, metabolic homeostasis and reproduction. Two subtypes of ER, ER-alpha and ER-beta, have similar expression patterns with some uniqueness in both types. Endocrine disrupting chemicals (EDCs) and their interactions with steroid hormone receptors like ER causes disruption of normal endocrine function. Therefore, it is important to understand the effect of environmental chemicals in ER signaling pathway. For identifying ER agonists, VM7Luc4E2 cell line has been used in the current assay. VM7Luc4E2 cell line (provided by Denison MS, University of California) endogenously expresses full-length ER-alpha and is stably transfected with a plasmid containing four estrogen responsive elements (ERE) upstream of a luciferase reporter gene. This current screening for measuring luciferase reporter gene activity using VM7Luc4E2 cells against Tox21 10K library collection is a confirmation study on agonist mode screening in presence of ER-antagonist (ICI-182,780) at 10.0nM final concentration.
Assay Protocol Summary: VM7Luc4E2 cells were cultured in phenol red free assay medium containing 10% charcoal stripped FBS for 5 days prior to the assay. The cells were dispensed at 4,000 cells in 4uL of assay medium per well into white wall/solid-bottom 1536-well plates (Corning Life Sciences, Corning, NY) using a Multidrop Combi (Thermo Fisher Scientific Inc., Waltham, MA) dispenser. After the assay plates were incubated at 37C and 5% CO2 for 24hr, 1uL of 10.0nM (final concentration) ICI-182,780 or assay buffer was added using two separate tips of Flying Reagent Dispenser (FRD, Aurora Discovery, San Diego, CA). Then 23nL of compounds dissolved in DMSO at 15 concentrations and positive controls or DMSO only was transferred to the assay plates by a Pintool station (Wako, San Diego, CA). The assay plates were incubated at 37C and 5% CO2 for 22hr. For luciferase read, 4uL/well ONE-Glo reagent (Promega Corporation, Madison, WI) was added to each well using FRD and after 30min incubation at room temperature, luminescence signal was measured on ViewLux plate reader (PerkinElmer, Shelton, CT).
On to `O=C(O)CCSCCC(=O)O`, for which the result was inactive.

`Cc1ccc(-c2ccccc2C#N)cc1`: the outcome was inactive.

On to `Nc1ccn([C@@H]2O[C@H](CO)[C@@H](O)C2O)c(=O)n1` (stereo not given in full), for which the outcome was inactive.

As for `CCCCCCCC1CCCC1=O` (stereo not given), the result was inactive.

Turning to `CN1[C@@H]2CC[C@H]1CC(OC(=O)C(O)c1ccccc1)C2` (stereo not given in full), the result was inactive.

As to `CCCCCCCCCC[N+](C)(C)[O-]`, the outcome was inactive.

Consider `CCOC(=O)C1=NOC(c2ccccc2)(c2ccccc2)C1`, for which the result was inactive.

Consider `CNCC(O)c1ccc(O)c(O)c1` (stereo not given), for which the outcome was inactive.

As to `Cc1ccc(-c2ncc(Cl)cc2-c2ccc(S(C)(=O)=O)cc2)cn1`, the outcome was inactive.

On to `CCCCc1ccc2c(n1)[C@@H](c1ccc(OC)cc1C[C@H](C)C(=O)O)[C@H](C(=O)O)[C@H]2c1ccc2c(c1)OCO2`, for which the result was inactive.

For the compound `c1ccc(Cc2ccccc2)cc1`, the outcome was inactive.

For `CCCC[N+](C)(CCCC)CCCC`, the outcome was inactive.

In the case of `CC(COc1ccccc1)NN` (stereo not given), the result was inactive.

`Cc1ccnc(NS(=O)(=O)c2ccc(N)cc2)n1`: the result was inactive.

In the case of `CCCCCCCCCCCCCCC(=O)O`, the outcome was inactive.

`Cc1ncc([C@@H](CCCCCCc2ccc3c(n2)NCCC3)CC(=O)O)cn1`: the outcome was inactive.

In the case of `CCCCCCC1CCC(=O)O1` (stereo not given), the outcome was inactive.

On to `FB(F)F`, for which the result was inactive.

With `O=C(O)CNC(=O)c1ccc(CO)o1`, the outcome was inactive.

For `CC(N)C12CC3CC(CC(C3)C1)C2` (stereo not given), the outcome was inactive.

On to `CC(=O)C1CCCCC1=O` (stereo not given), for which the outcome was inactive.

Take `CN1C(C)(C)CC(O)CC1(C)C`: the outcome was inactive.

Regarding `CC(=O)c1ccccc1[N+](=O)[O-]`, the outcome was inactive.

For the compound `CCC1C(=O)OCC1Cc1cncn1C` (stereo not given), the outcome was inactive.

Turning to `O=S(=O)(O)c1cccc(S(=O)(=O)O)c1`, the result was inactive.

With `CC1=NN(c2cc(S(=O)(=O)O)ccc2Cl)C(=O)C1N=Nc1ccccc1` (stereo not given), the result was inactive.

Turning to `CCOC(=O)COC(=O)c1ccccc1C(=O)OCC`, the outcome was inactive.

With `COc1ccnc(CS(=O)c2nc3cc(OC(F)F)ccc3[nH]2)c1OC` (stereo not given), the outcome was inactive.

Consider `N[C@H](C(=O)O)[C@@H](O)c1ccc(O)c(O)c1`, for which the result was inactive.

`CC(=O)N1C[C@H](O)C[C@H]1C(=O)O`: the outcome was inactive.

On to `NC(CCC(=O)O)C(=O)O` (stereo not given), for which the outcome was inactive.

`Cc1ccc(C(=O)c2ccc(CC(=O)O)n2C)cc1`: the outcome was inactive.

Take `COc1cc(C(=O)NCc2ccc(OCCN(C)C)cc2)cc(OC)c1OC`: the outcome was inactive.

`CO/N=C(\C(=O)N[C@@H]1C(=O)N2C(C(=O)O)=C(CSc3nc(=O)c(O)nn3C)CS[C@H]12)c1csc(N)n1`: the result was inactive.

`CCOC(=O)OC(C)OC1=C(C(=O)Nc2ccccn2)N(C)S(=O)(=O)c2ccccc21` (stereo not given): the result was inactive.

As for `CCN1C=CN(C)C1C` (stereo not given), the outcome was inactive.

For `CC(=O)Oc1cccc(C)c1`, the outcome was inactive.

In the case of `C=CC(C)(CCC=C(C)C)OC(=O)CC` (stereo not given), the result was inactive.

On to `CC1=NS(=O)(=O)c2cc(Cl)ccc2N1`, for which the result was inactive.

Regarding `Cc1ccc(C(=O)c2ccccc2)cc1`, the outcome was inactive.

These data come from PubChem BioAssay (Tox21).
